Active and inactive are the calls of the source.
What was measured:
[1] = target: Albumin (Bos taurus) (UniProt P02769); experiment: bovine serum albumin binders on microarray, profiling panel, artefact control for SMM control protein annotation, biochemical, small-molecule microarray, Alexa647 label, 635/667 nm fluorescence (AID 1118); settings: BSA-A647 binding, fluorescence 635 nm, higher = more signal;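 further: score merges 667 nm emission intensity and signal-to-noise per printed compound spot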
Albumin (Bos taurus), sequence (P02769 whole entry, looked up): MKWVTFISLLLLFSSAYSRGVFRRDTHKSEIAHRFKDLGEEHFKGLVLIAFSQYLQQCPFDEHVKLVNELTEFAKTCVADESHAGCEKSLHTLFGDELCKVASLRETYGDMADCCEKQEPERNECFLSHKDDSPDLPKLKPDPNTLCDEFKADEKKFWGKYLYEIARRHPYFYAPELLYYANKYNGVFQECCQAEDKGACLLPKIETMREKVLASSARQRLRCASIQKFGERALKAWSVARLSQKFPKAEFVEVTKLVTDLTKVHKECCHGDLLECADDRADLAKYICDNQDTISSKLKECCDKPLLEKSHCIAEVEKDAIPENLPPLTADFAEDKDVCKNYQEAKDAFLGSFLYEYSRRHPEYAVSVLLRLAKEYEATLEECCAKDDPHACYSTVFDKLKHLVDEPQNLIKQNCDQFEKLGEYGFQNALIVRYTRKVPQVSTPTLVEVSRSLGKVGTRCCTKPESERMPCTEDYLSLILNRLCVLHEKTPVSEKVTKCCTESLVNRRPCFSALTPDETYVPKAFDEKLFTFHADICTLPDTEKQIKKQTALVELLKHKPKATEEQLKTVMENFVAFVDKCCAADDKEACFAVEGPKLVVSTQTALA

[2] = small-molecule microarray binders of probe aXIP, primary screen, biochemical, NeuroSMM set, 635/667 nm fluorescence (AID 1119); settings: higher = more signal, called active from +8 up or from −8 down;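 further: probe is the protein aXip251-270 applied at 1 µg/mL to compound-printed slides; binding of probe to printed compounds measured as 667 nm fluorescence plus signal to noise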
[3] = small-molecule binders of probe aNOTCH3, primary screen, biochemical, small-molecule microarray, 635/667 nm fluorescence (AID 1120); settings: higher = more signal;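 further: probe is a biotin-tagged antibody raised against NOTCH3 rather than NOTCH3 protein; score merges spot fluorescence near 667 nm with spot signal to noise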
[4] = small-molecule binders of probe aNOTCH2, primary screen, biochemical, small-molecule microarray, 635/667 nm fluorescence (AID 1121); settings: higher = more signal;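 further: score merges feature fluorescence read at 667 nm with its signal to noise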
[5] = target: Carbonic anhydrase 2 (Homo sapiens) (UniProt P00918); experiment: CAII small-molecule binders, profiling panel, biochemical, small-molecule microarray, Alexa647-labelled CAII (AID 1122); settings: CAII-A647 binding fluorescence, higher = more signal
[6] = COS7 lysate on small-molecule microarray, probe aHis, 635 nm (AID 1123); settings: COS7 cell lysate, fluorescence, higher = more signal;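 further: z-score combines 667nm fluorescence intensity with signal-to-noise per printed compound spot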
[7] = compound binding in COS7 lysate, probe aLAP1, primary screen, cell lysate, small-molecule microarray (AID 1124); settings: probe aLAP1, fluorescence, higher = more signal;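 further: lysate comes from COS7 cells expressing LAP1 and is applied at 0.3 µg/mL; score merges spot fluorescence near 667 nm with signal-to-noise over triplicate slides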
[8] = system: Sam68 (KHDRBS1); experiment: Sam68 small-molecule binders, primary screen, biochemical, small-molecule microarray, 635 nm fluorescence (AID 1125); settings: small-molecule microarray binding, higher = more signal;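 further: score merges 667 nm channel intensity with signal to noise over triplicate slides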
[9] = system: Chordin-like protein 2 (CHRDL2); experiment: CHRDL2 small-molecule binders, primary screen, biochemical, small-molecule microarray, 635 nm fluorescence (AID 1126); settings: small-molecule microarray binding, fluorescence 635 nm; higher = more signal;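 further: printed compound slides probed with Chrdl2 protein at 4 µg/mL for 1 h at 4 C; score merges 667 nm emission intensity with signal to noise over three replicate slides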
[10] = target: Concanavalin-A (Canavalia ensiformis) (UniProt P02866); experiment: ConA small-molecule binders, primary screen, artefact control for SMM control protein annotation, biochemical, small-molecule microarray, Alexa647 label, 635 nm (AID 1127); settings: ConA-A647 binding fluorescence, higher = more signal;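 further: z combines 667 nm emission intensity with signal-to-noise across three replicate slides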
Concanavalin-A (Canavalia ensiformis), sequence (P02866 whole entry, looked up): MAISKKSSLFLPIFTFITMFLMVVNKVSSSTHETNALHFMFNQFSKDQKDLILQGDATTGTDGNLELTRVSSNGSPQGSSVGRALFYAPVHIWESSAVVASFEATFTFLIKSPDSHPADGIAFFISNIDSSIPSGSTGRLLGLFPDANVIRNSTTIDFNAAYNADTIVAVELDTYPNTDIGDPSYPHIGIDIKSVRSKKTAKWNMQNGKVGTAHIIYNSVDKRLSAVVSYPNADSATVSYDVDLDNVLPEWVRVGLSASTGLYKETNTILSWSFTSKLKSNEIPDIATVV

[11] = anti-His antibody binders, primary screen, artefact control for SMM control protein annotation, biochemical, small-molecule microarray, 635 nm fluorescence (AID 1128); settings: anti-His Alexa647 antibody binding, higher = more signal;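 further: score merges feature fluorescence with signal-to-noise for each printed compound spot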
[12] = system: Human papillomavirus type 1a E7 protein (residues 1-88); experiment: HPV1a E7 small-molecule binders, primary screen, biochemical, small-molecule microarray, residues 1-88, 635 nm (AID 1129); settings: small-molecule microarray binding, fluorescence 635 nm; higher = more signal
[13] = target: Focal adhesion kinase 1 (Homo sapiens) (UniProt Q05397); experiment: small-molecule microarray binders of FAK, primary screen, biochemical, 635/667 nm fluorescence, BSA, DTT (AID 1130); settings: PTK2 binding, 635 nm fluorescence, higher = more signal;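 further: composite of spot emission at 667 nm and signal to noise over triplicate slides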
Focal adhesion kinase 1 (Homo sapiens), sequence (Q05397 whole entry, looked up): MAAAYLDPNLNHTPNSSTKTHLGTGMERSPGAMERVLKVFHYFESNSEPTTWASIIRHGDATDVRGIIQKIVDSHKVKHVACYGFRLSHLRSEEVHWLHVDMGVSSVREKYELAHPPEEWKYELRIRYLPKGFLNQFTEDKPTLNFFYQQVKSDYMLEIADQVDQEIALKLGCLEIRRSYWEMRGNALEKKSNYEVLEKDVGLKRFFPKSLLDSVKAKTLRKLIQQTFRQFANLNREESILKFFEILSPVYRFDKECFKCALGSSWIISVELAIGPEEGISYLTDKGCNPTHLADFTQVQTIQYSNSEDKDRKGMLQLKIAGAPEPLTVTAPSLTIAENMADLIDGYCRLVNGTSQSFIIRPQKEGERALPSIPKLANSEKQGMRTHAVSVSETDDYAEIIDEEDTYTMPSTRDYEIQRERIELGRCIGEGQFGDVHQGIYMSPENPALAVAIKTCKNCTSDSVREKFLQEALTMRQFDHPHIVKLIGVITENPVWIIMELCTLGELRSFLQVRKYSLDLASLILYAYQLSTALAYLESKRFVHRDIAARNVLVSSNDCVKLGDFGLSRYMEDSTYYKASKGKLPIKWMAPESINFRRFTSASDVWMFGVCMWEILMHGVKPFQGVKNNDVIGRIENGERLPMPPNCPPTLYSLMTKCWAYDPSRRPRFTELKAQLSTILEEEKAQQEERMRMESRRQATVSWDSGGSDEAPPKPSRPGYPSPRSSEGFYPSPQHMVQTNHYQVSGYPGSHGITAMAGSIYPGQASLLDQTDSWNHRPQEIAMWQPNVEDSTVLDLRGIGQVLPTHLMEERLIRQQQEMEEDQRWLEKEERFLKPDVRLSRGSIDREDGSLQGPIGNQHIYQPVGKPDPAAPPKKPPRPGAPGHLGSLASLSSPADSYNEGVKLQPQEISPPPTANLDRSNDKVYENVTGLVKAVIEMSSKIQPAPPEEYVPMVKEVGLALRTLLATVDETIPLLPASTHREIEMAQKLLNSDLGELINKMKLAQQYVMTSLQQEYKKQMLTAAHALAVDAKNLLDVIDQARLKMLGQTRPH

[14] = system: Fibrinogen (Alexa647-labelled); experiment: fibrinogen binders on compound microarrays, profiling panel, artefact control for SMM control-protein annotation, biochemical, small-molecule microarray, 635/667 nm fluorescence (AID 1131); settings: fibrinogen-A647 binding fluorescence, higher = more signal;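 further: z-score merges 667 nm fluorescence with per-spot signal-to-noise over triplicate slides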
[15] = target: Follistatin (Homo sapiens) (UniProt P19883); experiment: follistatin binders on small-molecule microarrays, primary screen, biochemical, small-molecule microarray, 635/667 nm fluorescence (AID 1132); settings: FST binding, 635 nm fluorescence, higher = more signal
Follistatin (Homo sapiens), sequence (P19883 whole entry, looked up): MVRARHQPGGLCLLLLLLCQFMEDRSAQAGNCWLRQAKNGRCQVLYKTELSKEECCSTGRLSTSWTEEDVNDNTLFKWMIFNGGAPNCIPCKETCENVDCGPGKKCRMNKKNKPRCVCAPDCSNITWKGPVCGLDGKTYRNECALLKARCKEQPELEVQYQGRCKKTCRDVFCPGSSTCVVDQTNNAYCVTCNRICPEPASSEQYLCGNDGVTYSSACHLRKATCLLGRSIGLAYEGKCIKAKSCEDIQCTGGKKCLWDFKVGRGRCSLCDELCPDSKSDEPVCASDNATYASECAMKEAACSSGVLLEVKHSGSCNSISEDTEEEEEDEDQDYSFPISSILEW

[16] = target: Fibroblast growth factor 2 (Homo sapiens) (UniProt P09038); experiment: FGF2 binders on small-molecule microarrays, primary screen, biochemical, small-molecule microarray, 635/667 nm fluorescence (AID 1133); settings: small-molecule microarray binding, FGF2, fluorescence 635/667; higher = more signal
Fibroblast growth factor 2 (Homo sapiens), sequence (P09038 whole entry, looked up): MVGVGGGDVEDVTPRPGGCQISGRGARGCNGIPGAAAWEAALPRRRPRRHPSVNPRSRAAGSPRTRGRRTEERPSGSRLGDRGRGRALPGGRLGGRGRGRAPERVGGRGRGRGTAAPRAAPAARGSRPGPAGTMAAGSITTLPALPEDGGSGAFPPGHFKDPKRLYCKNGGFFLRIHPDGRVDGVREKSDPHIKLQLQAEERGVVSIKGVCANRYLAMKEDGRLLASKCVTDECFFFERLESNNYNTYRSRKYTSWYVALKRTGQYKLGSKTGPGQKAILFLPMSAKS

[17] = mitochondrial membrane potential change in A549 cells, profiling panel, cell-based, JC-1 fluorescence, basal, 24 h, 100 nL (AID 1138); settings: higher = more signal;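 further: A549 lung adenocarcinoma cells under basal conditions with no added stimulus; test concentration not given here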
[18] = system: Lefty1; experiment: Lefty1 binders on small-molecule microarrays, primary screen, biochemical, small-molecule microarray, 635/667 nm fluorescence (AID 1139); settings: small-molecule microarray binding, fluorescence 635/667; higher = more signal
[19] = system: wheat germ agglutinin (Triticum aestivum), Alexa647-labelled; experiment: wheat germ agglutinin binders on compound microarrays, profiling panel, artefact control for SMM control-protein annotation, biochemical, small-molecule microarray, 635/667 nm fluorescence (AID 1140); settings: WGA-A647 binding, 635 nm fluorescence, higher = more signal;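 further: score merges 667 nm feature emission with signal to noise over triplicate slides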
[20] = target: Luciferin 4-monooxygenase (Photinus pyralis) (UniProt P08659); experiment: firefly luciferase enzyme inhibitors, primary screen, biochemical, luminescence, purified enzyme, 2006 set (AID 1141); settings: SteadyGlo luminescence, 30 min, higher = more signal, called active from +8 up or from −8 down;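 further: cell-free assay with purified firefly luciferase at 100 ng per well in PBS; test concentration not given here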
Luciferin 4-monooxygenase (Photinus pyralis), sequence (P08659 whole entry, looked up): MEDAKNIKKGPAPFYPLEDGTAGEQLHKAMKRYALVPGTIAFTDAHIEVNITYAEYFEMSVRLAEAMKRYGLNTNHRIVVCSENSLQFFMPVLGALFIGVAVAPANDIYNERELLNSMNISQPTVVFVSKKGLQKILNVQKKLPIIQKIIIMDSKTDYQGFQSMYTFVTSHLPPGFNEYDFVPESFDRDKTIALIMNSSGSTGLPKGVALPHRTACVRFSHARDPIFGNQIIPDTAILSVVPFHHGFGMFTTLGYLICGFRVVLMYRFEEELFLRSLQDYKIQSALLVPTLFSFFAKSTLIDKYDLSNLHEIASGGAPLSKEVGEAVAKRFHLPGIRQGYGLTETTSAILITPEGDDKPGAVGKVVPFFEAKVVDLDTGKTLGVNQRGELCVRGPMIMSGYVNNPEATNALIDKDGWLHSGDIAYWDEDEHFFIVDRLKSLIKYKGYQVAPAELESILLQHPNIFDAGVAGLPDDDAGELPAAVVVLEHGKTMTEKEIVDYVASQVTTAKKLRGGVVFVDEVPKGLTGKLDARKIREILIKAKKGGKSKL

**Q.** What does the source list for `CC1CC/C=C\[C@H]2OC34C=CCN(Cc5ccccc5)C(=O)[C@H]3N(CCCCCO)C(=O)[C@@H]4C2C(=O)O1` (stereo not given in full)?
**A.** composite z-score [1]: 0.363; composite Z-score [2]: 0.815 (inactive); composite z-score [3]: -0.213; composite z-score [4]: -0.19; composite z-score [5]: 0.871; composite z-score [6]: -0.351; composite z-score [7]: 1.4; composite z-score [8]: -0.883; composite z-score [9]: -0.0737; composite z-score [10]: -0.811; composite z-score [11]: 0.15; composite z-score [12]: -0.825; composite z-score [13]: 1.19; composite z-score [14]: -0.985; composite z-score [15]: -0.599; composite z-score [16]: -0.754; z-score [17]: 1.37; composite z-score [18]: -0.812; composite z-score [19]: -0.494; z-score [20]: -0.763 (inactive)

**Q.** For `COC(=O)[C@@]1(Cc2ccccc2)N=C(c2ccc(OCCCO)cc2)O[C@H]1c1ccccc1N=[N+]=[N-]`, which composite z-score [1] is on record?
**A.** The composite z-score was -0.541.

**Q.** And the composite Z-score [2]?
**A.** The composite Z-score was 2.98 (inactive).

**Q.** What about the composite z-score [3] of the same molecule?
**A.** Its composite z-score is 0.104.

**Q.** And the composite z-score [4]?
**A.** The composite z-score was 0.114.

**Q.** What about the composite z-score [5] of the same molecule?
**A.** Its composite z-score is 0.111.

**Q.** What about the composite z-score [6] of the same molecule?
**A.** Its composite z-score is 1.37.

**Q.** What about the composite z-score [7] of the same molecule?
**A.** Its composite z-score is 0.863.

**Q.** And the composite z-score [8]?
**A.** Its composite z-score is 1.06.

**Q.** And the composite z-score [9]?
**A.** Its composite z-score is 0.968.

**Q.** What about the composite z-score [10] of the same molecule?
**A.** Its composite z-score is 0.649.

**Q.** What about the composite z-score [11] of the same molecule?
**A.** The composite z-score was 2.72.

**Q.** And the composite z-score [12]?
**A.** Its composite z-score is 1.14.

**Q.** What about the composite z-score [13] of the same molecule?
**A.** Its composite z-score is -0.0746.

**Q.** What about the composite z-score [14] of the same molecule?
**A.** The composite z-score was 0.0857.

**Q.** And the composite z-score [15]?
**A.** Its composite z-score is 1.41.

**Q.** What about the composite z-score [16] of the same molecule?
**A.** Its composite z-score is 1.53.

**Q.** And the z-score [17]?
**A.** The z-score was 1.35.

**Q.** What about the composite z-score [18] of the same molecule?
**A.** Its composite z-score is 0.718.

**Q.** And the composite z-score [19]?
**A.** The composite z-score was 1.2.

**Q.** And the z-score [20]?
**A.** Its z-score is -13.8 (active).

**Q.** Which composite z-score [1] does the source give for `CC(C)(C)OC(=O)CC[C@]1(C(=O)N2CCCCC2)N=C(c2ccc(OCCCO)cc2)O[C@H]1c1ccccc1N=[N+]=[N-]` here?
**A.** Its composite z-score is 0.657.

**Q.** What about the composite Z-score [2] of the same molecule?
**A.** Its composite Z-score is 2.33 (inactive).

**Q.** What about the composite z-score [3] of the same molecule?
**A.** The composite z-score was 0.128.

**Q.** What about the composite z-score [4] of the same molecule?
**A.** The composite z-score was -0.0391.

**Q.** And the composite z-score [5]?
**A.** Its composite z-score is 0.528.

**Q.** What about the composite z-score [6] of the same molecule?
**A.** Its composite z-score is 2.05.

**Q.** What about the composite z-score [7] of the same molecule?
**A.** The composite z-score was -0.0995.

**Q.** What about the composite z-score [8] of the same molecule?
**A.** Its composite z-score is 1.25.

**Q.** And the composite z-score [9]?
**A.** Its composite z-score is -0.292.

**Q.** What about the composite z-score [10] of the same molecule?
**A.** The composite z-score was 1.19.

**Q.** And the composite z-score [11]?
**A.** Its composite z-score is 2.92.

**Q.** What about the composite z-score [12] of the same molecule?
**A.** The composite z-score was 1.26.

**Q.** What about the composite z-score [13] of the same molecule?
**A.** The composite z-score was 1.91.

**Q.** What about the composite z-score [14] of the same molecule?
**A.** The composite z-score was 0.753.

**Q.** What about the composite z-score [15] of the same molecule?
**A.** The composite z-score was 0.771.

**Q.** What about the composite z-score [16] of the same molecule?
**A.** The composite z-score was 1.6.

**Q.** And the z-score [17]?
**A.** The z-score was 2.83.

**Q.** And the composite z-score [18]?
**A.** The composite z-score was 0.513.

**Q.** And the composite z-score [19]?
**A.** Its composite z-score is 0.971.

**Q.** And the z-score [20]?
**A.** Its z-score is -12.8 (active).

Reference: PubChem BioAssay
